Consider 4 molecules from PubChem BioAssay (NCATS).

Calls of active or inactive are those of the source. The call rests on the fitted dose curve; in most records, active means well fitted curve in the direction sought with a large enough effect; inconclusive means small, poorly fitted or top-dose-only effect, or effect the other way, or another doubt; inactive means no such curve, though single readings can be large or run the other way.

This experiment in a line: Inducers of the Endoplasmic Reticulum Stress Response (ERSR) in human glioma: Validation (AID 504836). Conditions: human glioma cells, ER stress response reporter; series mostly up to 38.3 µM. The essentials: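 Stably transfected U87-MG human glioma cells carrying a GRP78-based luminescent sensor were seeded at 1000 cells/well, pin-dosed with compounds and incubated 16 h. Luciferase reagent was then added, and end-point luminescence was read after 10 min at room temperature.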
For the molecule `O=C1C(SCCO)=C(SCCO)C(=O)c2ccccc21`, the molecule was called inactive.
The entry for `C1CCC(N=C(NC23CC4CC(CC(C4)C2)C3)N2CCOCC2)CC1` is “inactive”; for `COc1ccccc1CNCCCCCCNCCCCCCCCNCCCCCCNCc1ccccc1OC` it is “inactive”.
The entry for `[N-]=[N+]=Nc1ccc(C(=O)CSC[C@H](NC(=O)CC[C@H](N)C(=O)O)C(=O)NCC(=O)O)cc1` is “inactive”.
